Measurements: PubChem BioAssay (NCI)
This is part of a sample that, as a whole, favours compounds with a hit. Of some 83,000 tested, about 20% had one in any assay.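 96-well plates, one dose, 48 hours. Percent growth reported; active if below 10.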 Active and inactive are the calls of the source.

Key:
Assay in all cases: NCI-60 one-dose screen, 48 h (100 = growth as untreated, 0 = no growth, -100 = all killed)
Details in all cases: 10 µM unless noted
DU-145 prostate = test system: DU-145 prostate
K-562 leukemia = test system: K-562 leukemia
MALME-3M melanoma = test system: MALME-3M melanoma
MDA-MB-231 breast = test system: MDA-MB-231 breast
RXF 393 renal = test system: RXF 393 renal
SF-268 CNS = test system: SF-268 CNS
SF-295 CNS = test system: SF-295 CNS
SF-539 CNS = test system: SF-539 CNS
UACC-257 melanoma = test system: UACC-257 melanoma
M14 melanoma = test system: M14 melanoma
HCT-15 colon = test system: HCT-15 colon
HT29 colon = test system: HT29 colon
SNB-75 CNS = test system: SNB-75 CNS
SNB-19 CNS = test system: SNB-19 CNS
PC-3 prostate = test system: PC-3 prostate
SK-MEL-5 melanoma = test system: SK-MEL-5 melanoma
UACC-62 melanoma = test system: UACC-62 melanoma
LOX IMVI melanoma = test system: LOX IMVI melanoma
SK-MEL-28 melanoma = test system: SK-MEL-28 melanoma
U251 CNS = test system: U251 CNS

Measured: growth

Cc1cc2nc(C(Cl)Cl)nc(-c3ccccc3)n2n1
active: DU-145 prostate -6.97% | RXF 393 renal 9.08% | SNB-75 CNS -4.36%
inactive: K-562 leukemia 66.4% | MALME-3M melanoma 113% | MDA-MB-231 breast 62.7% | SF-268 CNS 77.8% | SF-295 CNS 55.7% | SF-539 CNS 76.7% | UACC-257 melanoma 93% | M14 melanoma 73.3% | HCT-15 colon 41.2% | HT29 colon 12.6% | SNB-19 CNS 62.7% | PC-3 prostate 65.1% | SK-MEL-5 melanoma 94.4% | UACC-62 melanoma 88.9% | LOX IMVI melanoma 75.1% | SK-MEL-28 melanoma 85.1%

CC1=C(C(=O)OCc2ccccc2)C(c2ccc3c(c2)OCO3)n2c(nc3ccccc32)N1 (stereo not given)
active: SF-539 CNS 9.94% | SNB-75 CNS -6.67%
inactive: DU-145 prostate 53.5% | K-562 leukemia 13.8% | MALME-3M melanoma 39.7% | MDA-MB-231 breast 68.6% | RXF 393 renal 53.2% | SF-268 CNS 59.6% | SF-295 CNS 20.4% | UACC-257 melanoma 60.4% | M14 melanoma 28.1% | HCT-15 colon 30.4% | HT29 colon 14.4% | SNB-19 CNS 41.6% | PC-3 prostate 41.1% | SK-MEL-5 melanoma 25.5% | UACC-62 melanoma 46.2% | LOX IMVI melanoma 34.6% | SK-MEL-28 melanoma 61.8%

Cn1cc(-c2nc(-c3c[nH]c4ccncc34)cs2)c2cc(F)ccc21
active: DU-145 prostate -98.1% | K-562 leukemia -53.6% | MALME-3M melanoma -88.9% | MDA-MB-231 breast -90.7% | RXF 393 renal -94.7% | SF-268 CNS -80.1% | SF-295 CNS -85.9% | SF-539 CNS -97.1% | UACC-257 melanoma -73.1% | M14 melanoma -87.3% | HCT-15 colon -81.8% | HT29 colon -80.4% | SNB-75 CNS -95% | SNB-19 CNS -80.3% | PC-3 prostate -73.1% | SK-MEL-5 melanoma -97.9% | UACC-62 melanoma -85.7% | LOX IMVI melanoma -94.5% | SK-MEL-28 melanoma -95.1%

CCOC(=O)c1c(C)nc2c(c1N)C(=O)C(=O)N2CCc1ccc(OC)c(OC)c1
inactive: DU-145 prostate 89.7% | K-562 leukemia 25.6% | MALME-3M melanoma 79.1% | MDA-MB-231 breast 80.4% | RXF 393 renal 83.8% | SF-268 CNS 78.7% | SF-295 CNS 63.3% | SF-539 CNS 70% | UACC-257 melanoma 46.8% | M14 melanoma 70.6% | HCT-15 colon 33.3% | HT29 colon 39.6% | SNB-75 CNS 67% | SNB-19 CNS 84.8% | PC-3 prostate 58.9% | SK-MEL-5 melanoma 44.9% | UACC-62 melanoma 64.8% | LOX IMVI melanoma 76.9% | SK-MEL-28 melanoma 80.9%

O=C(Oc1ccccc1)c1cc(O)c(O)c(O)c1
inactive: DU-145 prostate 76.2% | K-562 leukemia 50.8% | MALME-3M melanoma 88% | MDA-MB-231 breast 63.4% | RXF 393 renal 110% | SF-268 CNS 59.7% | SF-295 CNS 73.5% | SF-539 CNS 54% | UACC-257 melanoma 112% | M14 melanoma 68.4% | HCT-15 colon 39.8% | HT29 colon 85.7% | SNB-75 CNS 79.5% | SNB-19 CNS 65.2% | PC-3 prostate 70.4% | SK-MEL-5 melanoma 58.4% | UACC-62 melanoma 31.3% | LOX IMVI melanoma 59.3% | SK-MEL-28 melanoma 89.9%

COc1ccc(-n2c(=O)n(-c3ccc(-c4nc5ccc(F)cc5s4)cc3)c(=O)c3cccnc32)cc1
inactive: DU-145 prostate 106% | K-562 leukemia 99.7% | MALME-3M melanoma 101% | MDA-MB-231 breast 97.1% | RXF 393 renal 129% | SF-268 CNS 106% | SF-295 CNS 94.5% | SF-539 CNS 107% | UACC-257 melanoma 94.7% | M14 melanoma 107% | HCT-15 colon 101% | HT29 colon 87.3% | SNB-75 CNS 75.2% | SNB-19 CNS 98.5% | U251 CNS 96.9% | UACC-62 melanoma 87.4% | LOX IMVI melanoma 99.5% | SK-MEL-28 melanoma 107%

COCCn1cc(-c2nc(-c3cc4cccnc4n3C)cs2)c2cc(OC)ccc21
inactive: DU-145 prostate 76.7% | MALME-3M melanoma 108% | MDA-MB-231 breast 27.5% | RXF 393 renal 78.3% | SF-268 CNS 71.3% | SF-295 CNS 66.1% | SF-539 CNS 66.9% | UACC-257 melanoma 74.3% | M14 melanoma 63.7% | HCT-15 colon 32.1% | HT29 colon 48.2% | SNB-75 CNS 47.7% | SNB-19 CNS 87.4% | PC-3 prostate 16.1% | SK-MEL-5 melanoma 26.7% | UACC-62 melanoma 61.7% | LOX IMVI melanoma 38.2%
active: K-562 leukemia 9.5%

Clc1nc(N2CCC[N+]3(CC2)CC[N+]2(CCCNCC2)CC3)nc(N2CCC[N+]3(CC2)CC[N+]2(CCCNCC2)CC3)n1 (stereo not given)
active: MALME-3M melanoma 3.84%
inactive: DU-145 prostate 91% | K-562 leukemia 104% | MDA-MB-231 breast 86.5% | RXF 393 renal 100% | SF-268 CNS 76.8% | SF-295 CNS 104% | SF-539 CNS 87.5% | UACC-257 melanoma 81.3% | M14 melanoma 103% | HCT-15 colon 83.2% | HT29 colon 54.9% | SNB-75 CNS 123% | SNB-19 CNS 112% | PC-3 prostate 101% | SK-MEL-5 melanoma 102% | UACC-62 melanoma 96.8% | LOX IMVI melanoma 98% | SK-MEL-28 melanoma 92.2%

COC(=O)c1cc(-c2ccc(OC)c(OC)c2)[nH]c1N/N=C/c1c(Cl)cccc1Cl
active: RXF 393 renal -10.4% | SF-295 CNS -0.264% | SF-539 CNS -15.2% | M14 melanoma 0.331% | SNB-75 CNS 4.55%
inactive: DU-145 prostate 21.2% | K-562 leukemia 19.9% | MALME-3M melanoma 46.8% | MDA-MB-231 breast 41.1% | SF-268 CNS 43.6% | UACC-257 melanoma 49.3% | HCT-15 colon 28.4% | HT29 colon 13.7% | SNB-19 CNS 36.1% | PC-3 prostate 26.3% | SK-MEL-5 melanoma 12.7% | UACC-62 melanoma 38.2% | LOX IMVI melanoma 39.3%

C(=N\Nc1nnc2n1N=C(c1ccccc1)CS2)/c1ccc(OCc2ccccc2)cc1
inactive: DU-145 prostate 104% | K-562 leukemia 57.6% | MALME-3M melanoma 125% | MDA-MB-231 breast 108% | RXF 393 renal 80.1% | SF-268 CNS 115% | SF-295 CNS 101% | SF-539 CNS 102% | UACC-257 melanoma 103% | M14 melanoma 113% | HCT-15 colon 97.4% | HT29 colon 114% | SNB-75 CNS 108% | SNB-19 CNS 102% | PC-3 prostate 76.2% | SK-MEL-5 melanoma 82.9% | UACC-62 melanoma 89.8% | LOX IMVI melanoma 95.8% | SK-MEL-28 melanoma 104%

COc1nc2ccccc2cc1/C=C1/C=C(c2ccccc2)NC1=O
inactive: DU-145 prostate 55.8% | K-562 leukemia 13.1% | MALME-3M melanoma 38.3% | MDA-MB-231 breast 46.1% | RXF 393 renal 46% | SF-268 CNS 48.8% | SF-295 CNS 28.5% | SF-539 CNS 19.6% | UACC-257 melanoma 60.7% | M14 melanoma 24.6% | HCT-15 colon 30.3% | HT29 colon 10% | SNB-75 CNS 28.8% | SNB-19 CNS 43.4% | PC-3 prostate 55.1% | UACC-62 melanoma 32.1% | LOX IMVI melanoma 38.8% | SK-MEL-28 melanoma 58.9%

COCCNC(=O)Cc1cc(-c2ccc(Cl)cc2)n(-c2ccccc2)c1C
inactive: DU-145 prostate 101% | K-562 leukemia 64.7% | MALME-3M melanoma 93.7% | MDA-MB-231 breast 89.9% | RXF 393 renal 84.8% | SF-268 CNS 88.5% | SF-295 CNS 85.6% | SF-539 CNS 92.8% | UACC-257 melanoma 95.6% | HCT-15 colon 81.8% | HT29 colon 84.8% | SNB-75 CNS 68.5% | SNB-19 CNS 79.2% | U251 CNS 84.5% | PC-3 prostate 81% | SK-MEL-5 melanoma 79.3% | UACC-62 melanoma 59.4% | LOX IMVI melanoma 85.5% | SK-MEL-28 melanoma 103%

COc1ccc(CNc2c3ccccc3nc3ccccc23)cc1OC
active: K-562 leukemia 8.81% | MALME-3M melanoma 7.92% | RXF 393 renal 3.58% | HT29 colon 4.44% | LOX IMVI melanoma -3.83%
inactive: DU-145 prostate 24.7% | MDA-MB-231 breast 19.4% | SF-268 CNS 39.6% | SF-295 CNS 18.1% | SF-539 CNS 15.4% | UACC-257 melanoma 22.1% | HCT-15 colon 10.3% | SNB-75 CNS 24.8% | SNB-19 CNS 21.8% | U251 CNS 23.2% | PC-3 prostate 22% | SK-MEL-5 melanoma 17.5% | UACC-62 melanoma 26.8%

CC1(C)CC[C@]2(CO)CC[C@]3(C)[C@H](CC[C@@H]4[C@@]5(C)CC[C@H](O)C(C)(C)[C@@H]5CC[C@]43C)[C@H]2[C@H]1O
inactive: DU-145 prostate 77.7% | K-562 leukemia 83.9% | MALME-3M melanoma 78.1% | MDA-MB-231 breast 26.5% | RXF 393 renal 61.1% | SF-268 CNS 83.7% | SF-295 CNS 86.4% | SF-539 CNS 12.8% | UACC-257 melanoma 104% | HCT-15 colon 93.4% | HT29 colon 56.3% | SNB-19 CNS 96.1% | U251 CNS 62.3% | SK-MEL-5 melanoma 91.8% | UACC-62 melanoma 90.6% | LOX IMVI melanoma 76.2% | SK-MEL-28 melanoma 91.2%
active: SNB-75 CNS -33.7%
